{"source": "PubChem BioAssay", "note": "Unmarked numbers belong to inactive results. No rule for the calls is given here.", "data": [{"target": "Pantothenate synthetase (Mycobacterium tuberculosis (strain ATCC 25618 / H37Rv)) (UniProt P9WIL5)", "sequence (P9WIL5 whole entry, looked up)": "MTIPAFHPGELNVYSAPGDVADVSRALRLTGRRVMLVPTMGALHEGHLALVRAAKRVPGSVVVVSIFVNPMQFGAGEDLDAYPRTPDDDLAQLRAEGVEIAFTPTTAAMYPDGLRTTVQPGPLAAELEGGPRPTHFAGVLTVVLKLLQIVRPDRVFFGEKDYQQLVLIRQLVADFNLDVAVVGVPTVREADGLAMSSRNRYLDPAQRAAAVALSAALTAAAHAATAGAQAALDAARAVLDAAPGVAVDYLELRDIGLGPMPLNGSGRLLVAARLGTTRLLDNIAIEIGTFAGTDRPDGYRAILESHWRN", "assay": "Recombinant Mtb pantothenate synthetase (PanC) inhibitors, coupled enzyme, confirmatory (AID 375);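 also: 0% = full reaction with vehicle and 100% = no enzyme background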", "conditions": "coupled enzyme assay; at 10 µM, active compounds read high", "units": {"inhibition": "%"}, "values": [{"smiles": "CC(=O)Nc1nnc(S(N)(=O)=O)s1", "inhibition": 0}, {"smiles": "COC(=O)C1CCN(C(=O)NC(C)(C)C)CC1", "inhibition": 6}, {"smiles": "CCn1c(SCC(=O)N2CCCc3ccccc32)nnc1-c1cccs1", "inhibition": 0}, {"smiles": "COc1ccc2[nH]c(=O)c(CN(Cc3cccs3)S(=O)(=O)c3cccc4nsnc34)cc2c1", "inhibition": 0}, {"smiles": "Nc1c(C(=O)NCc2ccco2)nnn1Cc1ccccc1", "inhibition": 2}, {"smiles": "CCCC1CCC(C(=O)Nn2cnc3ccccc3c2=O)CC1", "note": "(stereo not drawn)", "inhibition": 1}, {"smiles": "COc1ccc(C2C(C(=O)c3sc(C)nc3C)=C(O)C(=O)N2CCN(C)C)cc1OC", "note": "(stereo not drawn)", "inhibition": 0}, {"smiles": "COc1ccc(C2CC(c3ccc(Cl)cc3Cl)n3nc(N)nc3N2)cc1", "note": "(stereo not drawn)", "inhibition": 0}, {"smiles": "CCCCC(=O)Nc1c(O)c2ccccc2[nH]c1=O", "inhibition": 0}, {"smiles": "O=c1sc(Nc2ccccc2)nc2ccsc12", "inhibition": 0}, {"smiles": "COc1cccc(OC)c1OCCN1CCN(C(=O)c2ccco2)CC1", "inhibition": 0}, {"smiles": "O=C(NCc1ccco1)c1cccc(-c2nnc(-c3ccccc3)o2)c1", "inhibition": 0}, {"smiles": "COc1ccc(OC(C)C(=O)N2CC(C)OC(C)C2)cc1", "note": "(stereo not drawn)", "inhibition": 10}, {"smiles": "Cn1c(NCc2cccc(Br)c2)nc2ccccc21", "inhibition": 1}, {"smiles": "Cc1cc(C)n2nc(SCc3cc(=O)n4ccccc4n3)nc2n1", "inhibition": 0}, {"smiles": "O=C(CN1C(=O)CSC1=O)Nc1ccc(N2CCOCC2)cc1", "inhibition": 7}, {"smiles": "O=C(NCCCN1CCCC1=O)c1ccc2c(=O)n(Cc3ccco3)c(=S)[nH]c2c1", "inhibition": 0}, {"smiles": "NC(=O)C1CCN(C(=S)c2cccs2)CC1", "inhibition": 0}]}]}
